Experiments:
Experiment in all cases: log2 ratio of Biotin-Ahx-Ub-VS probe labelling (fragment/DMSO); higher = less target engagement (more negative = stronger competition), active = hit call of the paper (q ≤ 0.05, log2 ratio ≤ -1)
Conditions in all cases: compound concentration: 200 uM; treatment time: 3 h
USP19 = target: T1, USP19 (UniProt O94966)
T1 sequence (whole entry): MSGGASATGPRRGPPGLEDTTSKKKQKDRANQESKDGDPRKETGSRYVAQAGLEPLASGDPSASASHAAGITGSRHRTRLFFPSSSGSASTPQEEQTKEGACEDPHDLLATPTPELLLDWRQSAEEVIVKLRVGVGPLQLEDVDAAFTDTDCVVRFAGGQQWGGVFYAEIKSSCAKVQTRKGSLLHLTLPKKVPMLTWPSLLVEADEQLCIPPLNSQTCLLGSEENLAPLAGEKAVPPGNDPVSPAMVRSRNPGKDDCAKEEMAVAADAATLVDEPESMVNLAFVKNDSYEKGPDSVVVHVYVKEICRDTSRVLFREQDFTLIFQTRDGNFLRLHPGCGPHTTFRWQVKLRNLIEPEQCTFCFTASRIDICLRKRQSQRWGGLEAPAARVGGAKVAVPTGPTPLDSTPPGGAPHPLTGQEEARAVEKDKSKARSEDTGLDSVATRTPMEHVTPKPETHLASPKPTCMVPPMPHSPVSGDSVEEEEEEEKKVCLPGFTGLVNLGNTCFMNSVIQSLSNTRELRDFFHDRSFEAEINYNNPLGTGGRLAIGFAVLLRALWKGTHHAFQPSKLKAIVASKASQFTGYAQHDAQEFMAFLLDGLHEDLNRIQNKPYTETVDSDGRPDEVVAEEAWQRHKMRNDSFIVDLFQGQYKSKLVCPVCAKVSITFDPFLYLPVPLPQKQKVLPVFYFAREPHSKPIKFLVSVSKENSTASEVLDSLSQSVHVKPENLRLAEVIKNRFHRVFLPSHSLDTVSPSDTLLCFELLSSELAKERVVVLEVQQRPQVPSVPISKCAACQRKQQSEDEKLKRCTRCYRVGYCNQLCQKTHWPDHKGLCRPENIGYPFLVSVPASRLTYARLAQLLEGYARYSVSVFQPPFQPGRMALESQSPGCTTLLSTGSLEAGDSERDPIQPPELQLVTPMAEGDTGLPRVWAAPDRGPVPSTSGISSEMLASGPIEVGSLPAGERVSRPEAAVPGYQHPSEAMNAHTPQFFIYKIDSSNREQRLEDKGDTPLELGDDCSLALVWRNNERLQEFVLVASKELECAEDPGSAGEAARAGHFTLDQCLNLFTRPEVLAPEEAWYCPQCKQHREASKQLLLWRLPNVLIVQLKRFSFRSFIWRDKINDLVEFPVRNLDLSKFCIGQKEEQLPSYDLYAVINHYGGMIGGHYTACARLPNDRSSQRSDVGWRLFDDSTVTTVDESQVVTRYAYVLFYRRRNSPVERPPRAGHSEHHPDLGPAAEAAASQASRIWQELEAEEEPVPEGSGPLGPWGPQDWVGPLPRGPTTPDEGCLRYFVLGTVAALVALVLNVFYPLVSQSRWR
Method in brief: (§1)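 Labelling with Biotin-Ahx-Ub-VS (0.5 µM final, 1 h) followed a 3 h triplicate treatment of HEK293T lysate (495 µg per sample, Tris/CHAPS/IGEPAL buffer with protease inhibitors) with fragment at 200 µM or vehicle. Labelled DUBs were NeutrAvidin-enriched, digested with LysC and trypsin, and run by diaPASEF LC-MS/MS. The values, average log2 fragment/vehicle ratios by unpaired t-test, come from global-median-normalised Spectronaut label-free quantities. Proteins with ≥2 unique peptides were used.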

USP22 = target: T2, USP22 (UniProt Q9UPT9)
T2 sequence (whole entry): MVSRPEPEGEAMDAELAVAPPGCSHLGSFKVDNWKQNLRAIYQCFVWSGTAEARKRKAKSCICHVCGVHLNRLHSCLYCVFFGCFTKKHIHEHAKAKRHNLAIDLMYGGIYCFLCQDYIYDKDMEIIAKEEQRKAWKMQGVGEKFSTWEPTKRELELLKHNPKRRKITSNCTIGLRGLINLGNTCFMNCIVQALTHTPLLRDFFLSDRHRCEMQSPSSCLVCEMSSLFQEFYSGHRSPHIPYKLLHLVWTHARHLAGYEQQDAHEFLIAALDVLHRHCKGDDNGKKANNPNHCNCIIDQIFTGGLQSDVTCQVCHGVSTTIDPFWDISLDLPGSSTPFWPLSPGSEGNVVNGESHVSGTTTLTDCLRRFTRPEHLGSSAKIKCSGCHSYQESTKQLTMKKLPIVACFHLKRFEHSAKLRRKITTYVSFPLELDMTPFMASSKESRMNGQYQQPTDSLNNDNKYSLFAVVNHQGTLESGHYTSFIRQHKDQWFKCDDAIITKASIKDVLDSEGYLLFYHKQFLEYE
Method in brief: as §1

USP24 = USP24 (UniProt Q9UPU5)
Method in brief: as §1

USP25 = target: T3, USP25 (UniProt Q9UHP3)
T3 sequence (whole entry): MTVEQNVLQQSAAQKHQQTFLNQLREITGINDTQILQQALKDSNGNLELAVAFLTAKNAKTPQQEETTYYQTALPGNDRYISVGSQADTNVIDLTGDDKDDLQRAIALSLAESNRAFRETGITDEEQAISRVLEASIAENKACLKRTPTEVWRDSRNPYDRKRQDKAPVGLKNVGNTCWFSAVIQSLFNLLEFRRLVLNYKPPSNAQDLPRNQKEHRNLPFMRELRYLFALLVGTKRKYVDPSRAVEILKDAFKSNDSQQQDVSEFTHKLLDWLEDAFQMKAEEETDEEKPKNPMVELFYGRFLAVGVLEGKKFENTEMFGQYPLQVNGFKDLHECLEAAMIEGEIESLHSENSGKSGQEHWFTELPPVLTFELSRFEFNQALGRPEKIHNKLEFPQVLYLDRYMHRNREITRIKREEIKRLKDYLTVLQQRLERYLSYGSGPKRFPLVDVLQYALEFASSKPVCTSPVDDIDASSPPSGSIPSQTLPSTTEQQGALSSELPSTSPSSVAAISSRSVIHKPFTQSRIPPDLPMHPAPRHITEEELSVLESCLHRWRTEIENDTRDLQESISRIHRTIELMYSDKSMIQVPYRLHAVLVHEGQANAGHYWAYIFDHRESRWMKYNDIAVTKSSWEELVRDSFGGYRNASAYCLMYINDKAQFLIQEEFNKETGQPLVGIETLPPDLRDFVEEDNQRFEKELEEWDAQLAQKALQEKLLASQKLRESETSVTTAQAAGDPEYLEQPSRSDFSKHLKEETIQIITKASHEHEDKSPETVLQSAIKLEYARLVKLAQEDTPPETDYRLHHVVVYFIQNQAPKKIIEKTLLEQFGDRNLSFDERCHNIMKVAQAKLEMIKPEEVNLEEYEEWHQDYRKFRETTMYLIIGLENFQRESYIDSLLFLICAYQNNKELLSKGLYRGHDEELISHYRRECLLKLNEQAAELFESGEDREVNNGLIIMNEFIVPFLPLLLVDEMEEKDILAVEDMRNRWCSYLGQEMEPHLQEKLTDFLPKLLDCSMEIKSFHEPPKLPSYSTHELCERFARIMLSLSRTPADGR
Method in brief: as §1

USP28 = target: T4, USP28 (UniProt Q96RU2)
T4 sequence (whole entry): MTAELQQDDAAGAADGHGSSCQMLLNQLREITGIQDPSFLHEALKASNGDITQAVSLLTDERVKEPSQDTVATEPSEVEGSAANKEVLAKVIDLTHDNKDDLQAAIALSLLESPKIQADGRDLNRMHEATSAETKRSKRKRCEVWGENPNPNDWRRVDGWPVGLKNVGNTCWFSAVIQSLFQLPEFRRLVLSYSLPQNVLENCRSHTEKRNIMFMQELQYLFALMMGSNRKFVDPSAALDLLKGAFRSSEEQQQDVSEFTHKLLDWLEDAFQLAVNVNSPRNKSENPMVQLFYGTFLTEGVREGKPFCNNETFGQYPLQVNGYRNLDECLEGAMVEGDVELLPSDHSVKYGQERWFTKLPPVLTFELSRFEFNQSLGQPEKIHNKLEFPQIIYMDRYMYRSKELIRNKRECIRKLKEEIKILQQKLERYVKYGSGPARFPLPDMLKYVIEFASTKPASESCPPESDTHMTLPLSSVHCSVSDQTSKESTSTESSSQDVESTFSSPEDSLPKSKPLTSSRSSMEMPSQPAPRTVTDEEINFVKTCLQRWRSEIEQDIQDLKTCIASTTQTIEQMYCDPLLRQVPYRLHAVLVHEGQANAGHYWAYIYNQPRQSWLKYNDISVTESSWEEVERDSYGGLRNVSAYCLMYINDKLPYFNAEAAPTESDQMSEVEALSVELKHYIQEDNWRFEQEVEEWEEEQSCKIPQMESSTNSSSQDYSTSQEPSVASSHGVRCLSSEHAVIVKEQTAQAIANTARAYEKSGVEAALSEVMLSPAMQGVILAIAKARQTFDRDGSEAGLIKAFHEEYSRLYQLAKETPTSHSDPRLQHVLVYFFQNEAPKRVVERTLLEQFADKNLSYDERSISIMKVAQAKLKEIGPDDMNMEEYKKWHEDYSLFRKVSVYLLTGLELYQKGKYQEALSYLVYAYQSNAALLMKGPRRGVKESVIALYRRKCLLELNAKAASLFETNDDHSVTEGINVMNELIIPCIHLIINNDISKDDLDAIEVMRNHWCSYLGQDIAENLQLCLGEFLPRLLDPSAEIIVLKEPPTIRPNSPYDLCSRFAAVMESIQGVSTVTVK
Method in brief: as §1

Measured: log2 ratio of Biotin-Ahx-Ub-VS probe labelling

USP24, sequence (Q9UPU5 whole entry): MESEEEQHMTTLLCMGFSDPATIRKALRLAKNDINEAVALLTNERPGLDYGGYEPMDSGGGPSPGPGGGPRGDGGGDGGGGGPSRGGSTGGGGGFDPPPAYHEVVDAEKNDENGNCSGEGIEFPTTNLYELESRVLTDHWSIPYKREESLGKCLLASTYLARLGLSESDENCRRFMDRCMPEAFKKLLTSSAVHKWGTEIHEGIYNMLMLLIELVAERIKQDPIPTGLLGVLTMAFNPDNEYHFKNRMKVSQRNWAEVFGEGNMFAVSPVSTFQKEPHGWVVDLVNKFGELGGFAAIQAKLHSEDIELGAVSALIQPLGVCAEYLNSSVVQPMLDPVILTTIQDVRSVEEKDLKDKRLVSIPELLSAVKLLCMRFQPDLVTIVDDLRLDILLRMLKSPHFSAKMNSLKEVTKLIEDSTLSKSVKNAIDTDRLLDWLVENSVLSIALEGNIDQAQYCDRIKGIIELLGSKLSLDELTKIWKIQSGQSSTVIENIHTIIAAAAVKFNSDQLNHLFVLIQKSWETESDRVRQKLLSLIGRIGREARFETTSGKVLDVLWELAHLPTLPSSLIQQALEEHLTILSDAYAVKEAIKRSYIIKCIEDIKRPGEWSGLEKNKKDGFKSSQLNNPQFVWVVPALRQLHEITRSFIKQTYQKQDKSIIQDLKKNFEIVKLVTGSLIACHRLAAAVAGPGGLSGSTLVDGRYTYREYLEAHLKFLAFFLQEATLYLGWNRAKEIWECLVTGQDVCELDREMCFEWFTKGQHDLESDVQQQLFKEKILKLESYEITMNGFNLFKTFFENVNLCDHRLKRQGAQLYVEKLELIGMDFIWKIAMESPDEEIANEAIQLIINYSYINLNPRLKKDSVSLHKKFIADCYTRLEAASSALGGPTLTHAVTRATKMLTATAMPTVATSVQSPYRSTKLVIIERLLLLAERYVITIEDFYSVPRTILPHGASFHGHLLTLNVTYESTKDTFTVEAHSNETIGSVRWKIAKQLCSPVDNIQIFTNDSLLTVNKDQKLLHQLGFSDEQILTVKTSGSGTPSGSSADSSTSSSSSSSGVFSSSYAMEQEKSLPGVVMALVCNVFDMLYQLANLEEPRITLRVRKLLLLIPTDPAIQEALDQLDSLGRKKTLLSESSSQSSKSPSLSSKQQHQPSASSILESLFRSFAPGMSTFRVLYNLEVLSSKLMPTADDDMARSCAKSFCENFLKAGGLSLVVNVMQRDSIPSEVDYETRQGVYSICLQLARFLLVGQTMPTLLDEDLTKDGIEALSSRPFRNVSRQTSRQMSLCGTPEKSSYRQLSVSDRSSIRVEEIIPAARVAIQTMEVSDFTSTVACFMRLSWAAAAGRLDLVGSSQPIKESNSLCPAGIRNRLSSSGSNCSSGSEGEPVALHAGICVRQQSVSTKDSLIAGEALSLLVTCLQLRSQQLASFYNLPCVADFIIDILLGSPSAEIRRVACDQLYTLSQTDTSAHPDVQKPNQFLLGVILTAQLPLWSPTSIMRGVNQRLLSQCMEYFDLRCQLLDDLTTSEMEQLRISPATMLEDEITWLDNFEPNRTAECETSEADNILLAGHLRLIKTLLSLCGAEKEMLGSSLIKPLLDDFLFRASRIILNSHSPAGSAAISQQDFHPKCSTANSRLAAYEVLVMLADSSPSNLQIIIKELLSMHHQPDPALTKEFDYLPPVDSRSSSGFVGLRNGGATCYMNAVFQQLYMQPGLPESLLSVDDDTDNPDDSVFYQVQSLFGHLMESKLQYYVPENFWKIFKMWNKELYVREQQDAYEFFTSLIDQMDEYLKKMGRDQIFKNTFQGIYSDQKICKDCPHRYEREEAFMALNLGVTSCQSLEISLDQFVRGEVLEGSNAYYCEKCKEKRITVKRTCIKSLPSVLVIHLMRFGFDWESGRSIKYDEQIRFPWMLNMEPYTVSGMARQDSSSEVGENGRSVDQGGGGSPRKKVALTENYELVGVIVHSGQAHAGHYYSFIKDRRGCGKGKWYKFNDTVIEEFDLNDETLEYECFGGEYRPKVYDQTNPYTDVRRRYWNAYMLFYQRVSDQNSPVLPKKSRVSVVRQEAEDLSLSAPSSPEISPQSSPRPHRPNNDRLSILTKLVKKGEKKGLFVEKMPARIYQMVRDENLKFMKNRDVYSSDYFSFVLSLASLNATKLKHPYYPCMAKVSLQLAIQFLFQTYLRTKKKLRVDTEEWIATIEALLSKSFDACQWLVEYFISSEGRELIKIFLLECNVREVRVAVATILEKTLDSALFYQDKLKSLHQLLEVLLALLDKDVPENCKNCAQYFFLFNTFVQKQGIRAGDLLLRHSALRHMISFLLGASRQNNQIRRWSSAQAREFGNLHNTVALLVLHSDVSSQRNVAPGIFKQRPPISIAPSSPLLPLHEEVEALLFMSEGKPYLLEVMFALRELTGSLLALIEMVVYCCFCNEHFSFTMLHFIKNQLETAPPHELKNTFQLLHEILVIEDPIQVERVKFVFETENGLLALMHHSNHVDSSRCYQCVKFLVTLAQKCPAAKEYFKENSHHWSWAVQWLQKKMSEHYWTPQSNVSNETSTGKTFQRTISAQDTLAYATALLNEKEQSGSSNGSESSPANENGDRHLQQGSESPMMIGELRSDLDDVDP

Cl.O=C(CCl)NCc1cc2c(nc1O)CCCC2
inactive: USP19 -0.0739 | USP22 -0.0357 | USP24 -0.254 | USP25 -0.59 | USP28 -0.576

From the supplement of paper PMC11732987, “Enantioselective OTUD7B fragment discovery through chemoproteomics screening and high-throughput optimisation” (Communications Chemistry, 2025)
